# An excerpt weighted towards active compounds, which were near 1.6% of everything screened.
# KCNQ2 enhance: potentiators of rat KCNQ2 potassium channel; CHO-K1 KCNQ2, FluxOR thallium flux fluorescence; hits give high values; Potassium voltage-gated channel subfamily KQT member 2 (Rattus norvegicus), O88943; B-score at 10 µM; 310,000 tested, 0.54% active;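 active = fluorescence ratio B-score at least 3 SD of library B-scores, with initial fluorescence B-score within 3 of them, cut at about 5.3 in these data; same plate scores as AID 2156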;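 note: B-score of peak minus minimum over baseline fluorescence ratio after K+ and Tl+ stimulus; positive B-score means potentiation of KCNQ2 with more thallium influx and brighter signal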
# KCNQ2 block: rat KCNQ2 potassium channel inhibitors, primary screen, cell-based, CHO-K1, FluxOR thallium flux, B-score | B-score at 10 µM | 20 min; hits give low values | 310,000 tested, 1.1% active;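 active = fluorescence ratio B-score at most minus 3 library SDs, with starting brightness B-score within 2 library SDs, cut at about -5.5 in these data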
# Kir21 conf inh: mouse Kir2.1 channel blockers, retest, confirmation, cell-based, FluxOR thallium flux, duplicate; AID 2032, 2009; shares compounds with KCNQ2 enhance; Tl flux remaining, % of negative control (hits give low values), % at 10 µM; Kir2.1-expressing cells, FluxOR thallium flux fluorescence; hits give low values; 2,300 tested, 41% active;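 active = Primary-screen hit whose thallium flux fell at least 3 control SD below untreated wells in both duplicates, with normal baseline fluorescence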;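 note: 0% = blank wells without stimulus and 100% = stimulated no-compound controls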
# HEK293 ctr: parental HEK293 activity in Kir2.1 inhibitor counter-screen. FluxOR signal as % of negative control (100 = no effect), % at 10 µM. shares compounds with KCNQ2 enhance. 2,300 tested, 19% active. parental HEK293 cells, FluxOR thallium flux fluorescence; 0% = unstimulated blank wells;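 active = dye signal at least 3 control SD above or below untreated wells in both duplicates, raw fluorescence within 3, either direction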;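 note: percent is based on the flux ratio of peak minus minimum fluorescence over baseline F0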
# CHO-K1 Tl ctr: nonspecific thallium flux increase in parental CHO-K1, confirmation, counter-screen for KCNQ2 potentiator project, cell-based, FluxOR thallium flux, duplicate; activity increase over 3SD of controls, % at 10 µM; shares compounds with KCNQ2 enhance; parental CHO-K1 cells, FluxOR thallium flux fluorescence; zero = vehicle mean+3SD, 100% = vehicle-minus-blank window; 1,200 tested, 43% active;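 active = signal rise of at least 3 SD above the untreated control mean, in both duplicate wells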;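 note: counter screen of KCNQ2 potentiator hits so any rise reflects channel-independent effects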
# KCNQ1 pot spec: human KCNQ1 channel potentiation off-target, confirmation, selectivity assay for KCNQ2 potentiator project, cell-based, CHO, FluxOR thallium flux. shares compounds with KCNQ2 enhance. 1,200 tested, 28% active. CHO KCNQ1 stable, FluxOR thallium flux fluorescence; beyond 3SD, as % of vehicle-control signal. activation over 3SD threshold, % at 10 µM;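 active = fluorescence ratio rise of at least 3 SD of vehicle wells above their mean, in both replicate wells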;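 note: 0% = vehicle mean plus 3 SD and 100% = vehicle minus unstimulated blank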
# Target sequence (P51787 whole entry, looked up): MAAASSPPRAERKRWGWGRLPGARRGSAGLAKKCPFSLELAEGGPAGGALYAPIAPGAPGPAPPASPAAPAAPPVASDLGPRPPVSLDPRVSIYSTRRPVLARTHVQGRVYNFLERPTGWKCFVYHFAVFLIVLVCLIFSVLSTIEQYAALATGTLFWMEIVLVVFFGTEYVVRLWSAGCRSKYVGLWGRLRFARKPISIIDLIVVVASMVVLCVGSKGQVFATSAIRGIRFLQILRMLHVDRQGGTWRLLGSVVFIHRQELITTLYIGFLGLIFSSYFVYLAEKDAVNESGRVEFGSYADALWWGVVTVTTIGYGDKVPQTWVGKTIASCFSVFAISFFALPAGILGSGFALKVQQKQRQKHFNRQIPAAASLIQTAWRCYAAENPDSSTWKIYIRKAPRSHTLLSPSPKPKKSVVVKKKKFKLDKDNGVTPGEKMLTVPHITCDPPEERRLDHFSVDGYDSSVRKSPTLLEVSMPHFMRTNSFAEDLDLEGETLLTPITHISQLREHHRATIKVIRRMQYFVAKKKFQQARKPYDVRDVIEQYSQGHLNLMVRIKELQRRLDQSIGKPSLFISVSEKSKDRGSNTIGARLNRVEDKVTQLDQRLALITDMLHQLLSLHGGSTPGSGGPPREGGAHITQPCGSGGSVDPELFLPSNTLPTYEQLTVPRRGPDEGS
# KCNQ2 pot conf: rat KCNQ2 channel potentiators, confirmation, cell-based, CHO, FluxOR thallium flux, duplicate; shares compounds with KCNQ2 enhance; CHO-KCNQ2 cells, FluxOR thallium flux fluorescence; potentiation, less the hit threshold, % at 10 µM; 1,200 tested, 68% active;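 active = fluorescence ratio rising 3 SD or more over the vehicle control mean in both replicates, plus primary screen hit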;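 note: peak minus minimum thallium fluorescence divided by baseline after K/Tl stimulus; 0% = vehicle mean plus 3 SD and 100% = vehicle minus unstimulated blank difference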
# Kir2-1 sel: mouse Kir2.1 channel activation off-target, confirmation, selectivity assay for KCNQ2 potentiator project, cell-based, HEK293, FluxOR thallium flux. shares compounds with KCNQ2 enhance. HEK293 Kir2.1, FluxOR thallium flux fluorescence. activity over 3SD threshold, % at 10 µM. 1,200 tested, 2% active;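 active = fluorescence ratio rise of at least 3 SD above the vehicle-control mean, seen in both replicates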;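 note: 0% = vehicle mean plus 3 SD and 100% = vehicle minus no-stimulus blank window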
# KCNQ2 W236L MoA: potentiators of retigabine-insensitive KCNQ2 W236L, mechanism study for KCNQ2 potentiator project, cell-based, rat KCNQ2 W236L, CHO, automated patch clamp; shares compounds with KCNQ2 enhance; automated patch clamp current; current increase over 3SD of negative controls (%), hits give high values, % at 25 µM; 940 tested, 10% active; AID 2558, 2010;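 active = current increase at least 3 SD of the untreated controls above them in both duplicate recordings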
# Numbers without * were called inactive; i = inactive; . = no result shown.
SMILES,KCNQ2 enhance,KCNQ2 block,Kir21 conf inh,HEK293 ctr,others
N/C(=N\OC(=O)c1cc(-c2ccccc2)nc2ccccc12)c1cccnc1,.,i,.,.,
CC1CCC(NC(=O)CN2C(=O)c3cccnc3Oc3ccc(Cl)cc32)CC1 (centres undefined),.,i,.,.,
O=c1c2c3c(sc2nc(NCCOCCO)n1Cc1ccco1)CCCCC3,5.6*,i,i,i,CHO-K1 Tl ctr=-7;KCNQ1 pot spec=38*;KCNQ2 pot conf=-11;Kir2-1 sel=-38;KCNQ2 W236L MoA=6.1%*
C=CCN(CC=C)C(=S)NC(=O)/C=C/c1ccccc1,0.7,i,.,.,
CN(c1ccc(F)cc1)S(=O)(=O)c1ccc(Cl)c(C(=O)OCC(=O)NCc2ccco2)c1,8.8*,i,i,i,CHO-K1 Tl ctr=15*;KCNQ1 pot spec=-14;KCNQ2 pot conf=24*;Kir2-1 sel=-40;KCNQ2 W236L MoA=i
COc1ccc(CCN2CC(C(=O)N(C)CCOc3ccccc3)CCC2=O)cc1 (centres undefined),.,i,.,.,
CCCC(=O)Nc1ccc(NCc2ccc(C)s2)cc1,22*,i,i,i,CHO-K1 Tl ctr=-22;KCNQ1 pot spec=-32;KCNQ2 pot conf=85*;Kir2-1 sel=-27;KCNQ2 W236L MoA=i
COc1ccc2nc(SCc3ccccc3C)nc(C)c2c1,.,i,.,.,
S=c1nc(Cc2ccccc2)[nH]c2ccccc12,11*,i,i,323%*,CHO-K1 Tl ctr=45*;KCNQ1 pot spec=-13;KCNQ2 pot conf=40*;Kir2-1 sel=-30;KCNQ2 W236L MoA=i
O=C(CNC(=O)c1nc[nH]c1C(=O)N1CCNCC1)OCc1ccccc1,0.18,i,.,.,
OC(COc1ccc2cc(Br)ccc2c1)CN1CCCC1 (centres undefined),.,i,38%*,i,
CN1CCc2c(sc(NC(=O)C3CCN(S(=O)(=O)c4cccs4)CC3)c2C(N)=O)C1,0.59,i,.,.,
COc1ccc(Nc2ncnc3ccc(C)cc23)cc1,1.1,i,52%*,168%*,
CS(=O)(=O)N(CC(=O)N1CCCCC1)C1CCCCC1,13*,i,i,i,CHO-K1 Tl ctr=-8;KCNQ1 pot spec=-25;KCNQ2 pot conf=-12;Kir2-1 sel=-23
CC1(C)CCc2cc(-c3ccnc(=S)[nH]3)ccc2O1,.,i,.,.,
CCc1ccc(S(=O)(=O)NCCOc2cccc3cccnc23)cc1,.,i,70%*,i,
COc1cc(Br)c(/C=C/c2ccc3cccc(O)c3n2)cc1OC,0.09,i,.,.,
CCN(CC)CCCN(C(=O)c1ccc(OC)cc1)c1nc(-c2ccc(OC)cc2)cs1,1.3,i,78%*,i,
Cc1ccc(C(=O)NNc2cc(N3CCCC3)nc(N3CCCC3)n2)cc1,10*,i,i,i,CHO-K1 Tl ctr=96*;KCNQ1 pot spec=-16;KCNQ2 pot conf=39*;Kir2-1 sel=-38;KCNQ2 W236L MoA=i
CN1CCN(CC(=O)N2c3ccccc3C(C)(c3ccc(Cl)cc3)CC2(C)C)CC1 (centres undefined),0.07,i,.,.,
CC(C)c1ccc(C(=O)OCC(=O)NC2CCCC2)cc1,0.64,i,.,.,
Cc1cc(NC(=O)CS(=O)(=O)c2cn(Cc3ccc(F)cc3)c3ccccc23)no1,.,i,.,.,
COc1ccccc1CNCC(O)(c1ccc(F)cc1)c1ccc(F)cc1,.,i,53%*,i,
COc1ccc(S(=O)(=O)N2CCC3(CC2)OCCN3S(=O)(=O)c2cccs2)cc1OC,0.05,i,.,.,
CSCCC(NC(=O)COc1ccccc1)C(=O)N(C)CC(=O)Nc1c(C)cccc1C (centres undefined),.,i,.,.,
SMILES,KCNQ2 enhance,KCNQ2 block,Kir21 conf inh,HEK293 ctr,others
CNC[C@H](CC1CCCCC1)NC[C@H](Cc1ccccc1)NCCC12CC3CC(CC(C3)C1)C2,1.3,i,i,i,
CC(=O)c1ccc(Nc2cc(C)nc3c(C)cccc23)cc1,.,i,.,.,
C/C=C/c1ccc(OCCNCc2ccccc2)c(OC)c1,.,i,.,.,
CC(C)c1nc2ccccc2c2nnc(SCC(=O)NCc3ccco3)n12,.,i,.,.,
CCCCn1c(N)c(N(CCOC)C(=O)c2ccc(S(=O)(=O)N3CCCCC3)cc2)c(=O)[nH]c1=O,.,i,.,.,
COc1ccc(N2C(=O)/C(=C\c3ccco3)N=C2SCC(=O)N(C(C)C)C(C)C)cc1Cl,.,i,.,.,
CCOc1ccc(N2CC(NS(=O)(=O)c3cccnc3)CC2=O)cc1 (centres undefined),.,i,.,.,
Cc1ccc(NC(=O)CCN2CCC(C(N)=O)CC2)cc1,.,i,.,.,
O=C(NCc1ccc(Cl)cc1)C1CCN(S(=O)(=O)N2CCOCC2)CC1,.,i,.,.,
Cc1ccc(NC(=O)CN2CCOCC2)cc1C,.,i,.,.,
Cc1cccc(-c2noc(CN(C(=O)/C=C/c3ccccc3Cl)C(C)C)n2)c1,.,i,.,.,
Cc1[nH]c(-c2ccccn2)nc(=S)c1Cl,11*,i,i,298%*,CHO-K1 Tl ctr=-9;KCNQ1 pot spec=-7;KCNQ2 pot conf=42*;Kir2-1 sel=-18;KCNQ2 W236L MoA=i
O=C(CN1C(=O)NC2(CCCC2)C1=O)N1CCN(S(=O)(=O)c2cccc(C(F)(F)F)c2)CC1,0.14,i,.,.,
C/C=C/c1ccc(OCCOc2cc(C=O)ccc2OC)c(OC)c1,0.03,i,.,.,
CCOC(=O)c1c(NS(C)(=O)=O)sc2c1CCC(C)C2 (centres undefined),2.2,i,i,178%*,
Cc1cc(C)c(OCCCCN(C)Cc2ccccc2)c(C)c1,.,i,22%*,i,
COC(=O)c1ccc(Oc2nc(NC(C)C)nc(N(C)C)n2)cc1,11*,i,i,i,CHO-K1 Tl ctr=-16;KCNQ1 pot spec=-12;KCNQ2 pot conf=-26;Kir2-1 sel=-32
CCN(CC)CCNC(=O)c1cc2c(-c3ccc(Cl)cc3)nn(C)c2s1,.,i,.,.,
CCCn1nnnc1COc1ccc(C(N)=O)cc1,0.89,i,.,.,
Cc1ccc(-n2cc(CNCCCn3ccnc3C)c(-c3ccc(F)cc3)n2)cc1,.,i,60%*,i,
Cc1cc(C)nc(-n2nc(C)cc2NC(=O)c2ccc(S(=O)(=O)N3CCOCC3)cc2)n1,.,i,.,.,

# Source: PubChem BioAssay
